The source made the active and inactive calls. The rule behind the calls is not given here.
Target: Histone deacetylase 5 (Homo sapiens) (UniProt Q9UQL6)
Assay: inhibitors of recombinant human HDAC5 – biochemical, selectivity assay for E-cadherin restoration project, profiling panel (AID 651915)

Histone deacetylase 5 (Homo sapiens), sequence (Q9UQL6 whole entry, looked up): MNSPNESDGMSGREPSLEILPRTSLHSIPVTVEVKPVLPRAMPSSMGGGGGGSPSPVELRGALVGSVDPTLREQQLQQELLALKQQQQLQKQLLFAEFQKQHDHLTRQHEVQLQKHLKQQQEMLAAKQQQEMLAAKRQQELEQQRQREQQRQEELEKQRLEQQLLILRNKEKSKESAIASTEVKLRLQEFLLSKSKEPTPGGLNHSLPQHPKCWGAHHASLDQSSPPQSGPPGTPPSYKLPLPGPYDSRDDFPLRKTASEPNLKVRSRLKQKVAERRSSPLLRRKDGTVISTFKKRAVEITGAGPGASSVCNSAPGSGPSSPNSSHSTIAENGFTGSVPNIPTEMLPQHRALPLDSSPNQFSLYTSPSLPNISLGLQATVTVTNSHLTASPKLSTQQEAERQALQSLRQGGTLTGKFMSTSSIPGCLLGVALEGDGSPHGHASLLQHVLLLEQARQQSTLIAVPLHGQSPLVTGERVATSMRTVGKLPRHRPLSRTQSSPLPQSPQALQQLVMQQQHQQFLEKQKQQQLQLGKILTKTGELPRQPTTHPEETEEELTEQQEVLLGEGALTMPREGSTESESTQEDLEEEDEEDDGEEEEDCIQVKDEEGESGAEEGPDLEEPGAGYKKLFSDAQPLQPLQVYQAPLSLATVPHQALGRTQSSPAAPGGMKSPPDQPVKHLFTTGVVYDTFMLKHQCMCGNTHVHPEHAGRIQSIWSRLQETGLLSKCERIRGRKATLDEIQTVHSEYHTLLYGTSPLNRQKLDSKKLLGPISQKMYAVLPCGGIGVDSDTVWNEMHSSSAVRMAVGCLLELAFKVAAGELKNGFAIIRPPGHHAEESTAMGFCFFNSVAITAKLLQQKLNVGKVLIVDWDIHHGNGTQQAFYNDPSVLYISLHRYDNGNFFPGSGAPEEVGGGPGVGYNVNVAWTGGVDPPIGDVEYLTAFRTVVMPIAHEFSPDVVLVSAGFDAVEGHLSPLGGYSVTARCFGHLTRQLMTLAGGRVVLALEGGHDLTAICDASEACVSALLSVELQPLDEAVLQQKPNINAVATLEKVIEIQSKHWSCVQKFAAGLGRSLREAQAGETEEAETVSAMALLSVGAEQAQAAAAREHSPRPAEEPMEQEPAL

`O=C(NCCCNC(=O)c1ccc[nH]c1=O)c1cc(-c2ccccc2)on1` was tested, and the outcome was “inactive”.
